This test can be described thus: p53 small molecule agonists, cell-based qHTS assay with human liver microsomes (AID 1963577). As to conditions: HCT-116 p53RE-bla with human liver microsomes, ratio, 16 h; series mostly up to 66 µM. The method in brief:
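p53RE-bla cells, 4,000/well, compound added after 5 h, with human liver microsomes 0.5 mg/mL and NADPH 0.5 mg/mL final; 16 h at 37 C, then LiveBLAzer 2 h RT, fluorescence.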
A general note: qHTS replaces the single test concentration by a dilution series.

Results filed as inconclusive are left out. Entries that show only a call come without a potency. Activity calls are given as the source filed them. Calls follow the shape of the full dose curve.
Potency is read from the fitted curve at half-maximal effect.

As for `CCOP(=S)(OCC)Oc1cc(C)nc(C(C)C)n1`, the Potency entry was “inactive”.

With `C=Cc1cccc(CCl)c1`, the Potency result was “inactive”.

For the compound `O=P(Oc1ccccc1)(Oc1ccccc1)Oc1ccccc1`, the Potency entry was “inactive”.

As to `C=C(C)[C@@H]1CC=C(C=O)CC1`, the Potency result was “inactive”.

Consider `CCOP(=S)(OCC)O/N=C(\C#N)c1ccccc1`, for which the Potency is 2.57 µM (active).

With `O=C(O)CC[N+](=O)[O-]`, the Potency result was “inactive”.

In the case of `Oc1ccc(-c2ccccc2)cc1`, the Potency entry was “inactive”.

Consider `CC(=[OH+])/C=C(/C)[O-].CC(=[OH+])/C=C(\C)[O-].CC(=[OH+])/C=C(\C)[O-].[Al]`, for which the Potency result is “inactive”.

Turning to `OC(c1ccc(Cl)cc1)(c1cncnc1)c1ccccc1Cl` (stereo not drawn), the Potency entry is “inactive”.

As for `CNC(=O)Oc1cccc2c1OC(C)(C)O2`, the Potency entry is “inactive”.

Turning to `O=C(CCl)c1ccccc1`, the Potency entry is “inactive”.

As to `Brc1ccc(Oc2cc(Br)c(Br)cc2Br)c(Br)c1`, the Potency result was “inactive”.

On to `COP(=O)(OC)C(O)C(Cl)(Cl)Cl` (stereo not drawn), for which the Potency was 1.46 µM (active).

`CN1C[C@H](C(=O)N[C@]2(C)O[C@@]3(O)[C@@H]4CCCN4C(=O)[C@H](Cc4ccccc4)N3C2=O)C=C2c3cccc4[nH]cc(c34)C[C@H]21`: the Potency result is “inactive”.

For the compound `COP(=S)(OC)Oc1ccc(S(=O)(=O)N(C)C)cc1`, the Potency was 1.29 µM (active).

On to `COc1c(C(C)(C)C)cc([N+](=O)[O-])c(C)c1[N+](=O)[O-]`, for which the Potency entry was “inactive”.

Regarding `COc1ccc(C(CN(C)C)C2(O)CCCCC2)cc1` (stereo not drawn), the Potency result is “inactive”.

`CC(C)(C)OOC(=O)c1ccccc1`: the Potency result is “inactive”.

For the compound `CC(C)N(C(=O)SCC(Cl)=C(Cl)Cl)C(C)C`, the Potency result was “inactive”.

Turning to `Nc1cccc(Cl)c1`, the Potency result is “inactive”.

Take `c1cc2c(c(N3CCNCC3)c1)OCCO2`: the Potency result was “inactive”.

Take `ClC(Cl)(Cl)Br`: the Potency entry is “inactive”.

Consider `Nc1ccccc1C(=O)OCC(O)CO` (stereo not drawn), for which the Potency result was “inactive”.

For `CC[C@H](N)c1ccccc1`, the Potency entry was “inactive”.

For `FC(F)(F)c1ccc(Cl)cc1`, the Potency entry is “inactive”.

In the case of `CC1CN1` (stereo not drawn), the Potency result is “inactive”.

For `C[C@]1(O)CC[C@H]2[C@@H]3CCC4=CC(=O)CC[C@]4(C)[C@@]3(F)[C@@H](O)C[C@@]21C`, the Potency result was “inactive”.

Turning to `CC(C)(C1CCC(O)CC1)C1CCC(O)CC1` (stereo not drawn), the Potency result was “inactive”.

For the origin of these results see PubChem BioAssay (Tox21).
